DRD3 antagonist – qHTS of D3 Dopamine Receptor Antagonist: qHTS; D(3) dopamine receptor (Homo sapiens), P35462; AID 652054, 2013; max response, negative = inhibition, %; 360,000 compounds, 2.5% hits; D3R cells, DiscoveRx beta-arrestin luminescence, antagonist mode; hits give low values; in the data active means max response below about -50%; inconclusive means no clear call, values can overlap the other calls; further: on the % scale 0 is the no-effect control and ±100 the full control effect
Target sequence (P35462 whole entry, looked up): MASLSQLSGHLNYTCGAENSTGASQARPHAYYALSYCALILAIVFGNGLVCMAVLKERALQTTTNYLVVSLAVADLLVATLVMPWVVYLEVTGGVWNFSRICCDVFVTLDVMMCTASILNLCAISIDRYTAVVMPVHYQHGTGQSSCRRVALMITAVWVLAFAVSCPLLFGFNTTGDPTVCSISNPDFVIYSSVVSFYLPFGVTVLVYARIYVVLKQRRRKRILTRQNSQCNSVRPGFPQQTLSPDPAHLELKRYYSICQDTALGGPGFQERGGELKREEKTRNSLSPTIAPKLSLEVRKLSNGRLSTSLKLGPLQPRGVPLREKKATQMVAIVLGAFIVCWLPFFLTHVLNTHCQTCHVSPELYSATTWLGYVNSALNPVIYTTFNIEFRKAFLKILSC
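Cells expressing the human receptor were seeded at 1500 cells/well, incubated overnight at 37 degrees C in 5% CO2, then exposed to library compounds with dopamine controls for 90 minutes at 37 degrees C before luminescent detection.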
ATXN2 expr inh – Primary qHTS for Inhibitors of ATXN expression. Potency, µM (series often up to 57 µM), for inactives: at the top dose activity change, negative = inhibition, actives largely listed as inhibitors. HEK-293 ATXN2-luciferase reporter, luminescence, 24 h. 360,000 compounds, 0.72% hits; further: potency means the concentration at half of the fitted maximal effect; on the % scale 0 is the no-effect control and ±100 the full control effect; nearly all actives have a fitted effect of over 55% in size
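ATXN2-luciferase reporter cells (luciferase flanked by upstream and downstream ATXN2 gene portions) were treated 24 h at 37 °C with compounds at up to 57 uM. SteadyGlo luminescence gave expression; GF-AFC fluorescence gave viability.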
S2 tox – Viability Counterscreen for Primary qHTS for Inhibitors of ATXN expression; S2 cells (HEK-293 line with an ATXN2-luciferase reporter) viability, CellTiter-Fluor protease fluorescence, 24 h; Potency, µM (series often up to 56.7 µM), usual class: cytotoxic; 400,000 compounds, 0.49% hits; AID 651635, 2014; further: potency means the concentration at half of the fitted maximal effect; nearly all actives have a fitted effect of over 40% in size
HepG2 viability – qHTS for Inhibitors of TGF-b: Cytotox Counterscreen. HepG2 CAGA-GFP viability, ATP luminescence, 18 h. Potency, µM (titrated, usually from 46.1 µM), for inactives: at the top dose activity change, negative = cytotoxicity, usual class: cytotoxic. 410,000 compounds, 0.76% hits. AID 588856, 2011; further: potency means the concentration at half of the fitted maximal effect
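HepG2 CAGA-GFP cells (1000/well, DMEM with 1% FBS) received compound, then TGF-beta at 500 pg/mL final, and were incubated 18 hours at 37 degrees C. Viability was read by CellTiter-Glo luminescence. Media-only wells were set as complete cell-killing and DMSO as no toxicity.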
D3 ag – qHTS of D3 Dopamine Receptor Agonist: qHTS; D(3) dopamine receptor (Homo sapiens), P35462; D3R DiscoveRx beta-arrestin cells, luminescence, 90 min; max activation, %; 410,000 compounds, 0.58% hits; AID 652048, 2013; in the data active means max activation above about 30%; further: 0% is about no effect
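Cells at 1500/well, incubated overnight, then treated with pinned compounds (dopamine as control) for 90 min at 37 degrees C. DiscoveRx reagent added for 30 - 60 minutes at room temperature; luminescence read.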
TGFb SMAD3 inh – qHTS for Inhibitors of TGF-b. HepG2 CAGA-GFP TGF-b/SMAD3 reporter, GFP fluorescence, 18 h; TGF-beta stimulated, 500 pg/mL final. Potency, µM (highest dose often 46.1 µM), without a hit: at the top dose activity, negative = inhibition, most hits filed as inhibitors. 410,000 compounds, 1.2% hits. AID 588855, 2011; further: potency means the concentration at half of the fitted maximal effect; on the % scale 0 is the no-effect control and ±100 the full control effect; nearly all actives have a fitted effect of over 65% in size
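Smad-responsive CAGA-GFP expression was quantified in HEPG2 cells exposed to compounds and 500 pg/mL final TGF-beta for 18 h at 37 degrees C; unstimulated wells defined full inhibition.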
Starred values were filed as active, the others as inactive; i = inactive; ? = inconclusive; . = no result given. Only some compounds are listed: those with a hit (about 4.7% of all), similar ones and a draw of the others. Unless noted, the call rests on the fitted dose curve; in most records, active means well fitted curve in the direction sought with a large enough effect; inconclusive means small, poorly fitted or top-dose-only effect, or another doubt; inactive means no such curve, though single readings can be large; an effect the other way counts as inactive or inconclusive.

SMILES	DRD3 antagonist	ATXN2 expr inh	S2 tox	HepG2 viability	D3 ag	TGFb SMAD3 inh
COc1ccc(CCNC(=O)c2cc3c(-c4ccc(OC)c(OC)c4)nn(C)c3s2)cc1OC	.	-29%	?	-29%	7	6%
C=CC(=O)Nc1cccc(CN2C(=O)N(c3cc(OC)cc(OC)c3)Cc3cnc(NCCCCN(CC)CC)nc32)c1	0	-20%	20µM*	-71%	0	-7%
CCOC(=O)c1c(NC(C)=O)sc2c1CCC(C=O)=C2Sc1ccccc1	-58*	28µM*	.	-46%	-29	?
CC(=O)Nc1ccccc1NC(=O)CN(C)S(=O)(=O)c1ccc(C)cc1	-4	-1%	i	-5%	0	0%
O=C(Nc1cccc(C(=O)Nc2ccc(S(=O)(=O)O)c3cc(S(=O)(=O)O)cc(S(=O)(=O)O)c23)c1)Nc1cccc(C(=O)Nc2ccc(S(=O)(=O)O)c3cc(S(=O)(=O)O)cc(S(=O)(=O)O)c23)c1	.	.	.	-6%	.	-5%
CCOC(=O)c1c(S(=O)(=O)NCC(=O)Nc2cccc(CC)c2)c(C)n(C)c1C	.	-3%	i	10%	6	11%
COc1ccc(C2=C(Nc3ccc(Br)c(C)c3)c3ccccc3C2=O)cc1	.	-16%	?	-38%	1	14µM*
COc1ccc([C@H]2C[C@H](n3cc(-c4ccc(F)cc4)nn3)[C@@H](O)CN2Cc2cccs2)cc1	6	-14%	i	-26%	6	-1%
Cc1ccc(S(=O)(=O)N2CCC(C(=O)NCC3CCCCC3)CC2)cc1	-65*	-17%	i	-8%	-15	-8%
Nn1c(CN2CCCCC2)nc2ccccc2c1=O	-91*	6%	i	7%	-12	-7%
O=C(NCCc1ccccn1)c1cnn(-c2ncc3c(n2)-c2ccccc2CC3)c1C1CC1	.	.	i	.	.	.
CCCCOc1ccc(Br)cc1CSC(=N)N	-20	?	?	-101%	-16	20µM*
O=C1c2ccccc2C(=O)N1CCC#C/C=C1\c2ccccc2C(=O)N1c1ccccc1	-9	-15%	28µM*	1%	-4	?
COc1ccc(/C=N/NC(=O)CCn2c3ccccc3c3ccccc32)cc1OC	0	1%	i	-28%	-2	0%
Cc1nnc(Sc2nc3ccccc3o2)c2ccccc12	-68*	2%	i	-68%	-5	13µM*
COc1ncccc1C(=O)N1CCOc2ccc(C(O)C(c3ccccc3)c3ccccc3)cc2C1 (centres undefined)	.	.	i	.	.	.
O=C(/C=C/c1cccc(F)c1)c1ccc(N2CCOCC2)cc1	-22	0%	i	-123%	5	13µM*
O=C(O)c1ccccc1C1c2ccccc2Oc2ccccc21	-72*	7%	i	2%	-20	-15%
CCOC(=O)C1CCCN(Cc2cc(Br)ccc2OC)C1 (centres undefined)	-60*	-7%	i	-19%	-10	0%
CCC(c1nnnn1Cc1cccs1)N1CCN(C2CCCC2)CC1 (centres undefined)	-63*	-9%	i	4%	3	10%
COc1cccc(CNCc2ccc(OC)cc2OC)c1	-5	8%	i	1%	-4	-14%
CC(C)NC(=O)c1ccc(-n2c(-c3ccccc3)cc3c2CCCCC3)cc1	.	.	.	-10%	-18	0%
O=C(Nc1cccc(OC(F)(F)F)c1)C1Cc2c(-c3ccccc3Oc3ccccc3)ccnc2O1 (centres undefined)	6	-24%	i	-32%	14	11µM*
CNCCCOc1cc(C)cc(C)c1C	-13	?	i	-16%	-9	1%
C[C@]12c3[nH]c4ccc(Cl)cc4c3CCN1C(=O)[C@@H](CC(=O)NCCN1CCOCC1)C[C@@H]2C(=O)N1CCOCC1	-9	9%	i	-2%	4	3%
SMILES	DRD3 antagonist	ATXN2 expr inh	S2 tox	HepG2 viability	D3 ag	TGFb SMAD3 inh
O=C(c1cccs1)N1CCN(C(=O)c2cccs2)C1=S	-2	?	.	-50%	-6	6.3µM*
Cc1cccc(C(=O)N[C@H]2CC[C@@H](n3cc(C(=O)N4CCCC4)nn3)CC2)c1	.	.	i	.	.	.
COc1ccccc1N1CCN(Cc2c[nH]c3ccccc23)CC1	-80*	-31%	i	-14%	-24	5%
CCC(COC(=O)c1ccccc1)Oc1cc(NCc2ccccc2)c2ncn(C(C)C)c2c1 (centres undefined)	4	?	?	-85%	0	?
O=C(O)c1ccc(-n2c(-c3cc(-c4ccco4)[nH]n3)n[nH]c2=S)cc1	-91*	1%	i	-4%	-11	4%
Cc1cc(SCC(=O)N/N=C/c2ccc(O)cc2O)c(C)cc1Br	27	18µM*	i	-21%	10	0%
CCc1cc(-c2[nH]ncc2-c2ccc([N+](=O)[O-])cc2)c(O)cc1OC	?	-5%	i	-63%	5	13µM*
CCOC(=O)C(C)(C)Sc1ncnc2nc[nH]c12	1	10%	i	-3%	1	?
COc1ccc(N(CC(=O)N2CCN(c3cccc(OC)c3)CC2)S(=O)(=O)c2c(C)noc2C)cc1	.	-10%	i	-27%	3	?
CCOc1cc(/C=N/O)ccc1OCc1ccc([N+](=O)[O-])cc1	12	11%	i	-10%	-1	10%
CC(C)(CO)NC(=O)c1cnn(-c2nccc(-c3ccc4c(c3)OCO4)n2)c1C1CC1	.	.	i	.	.	.
COc1ccc(OC)c(CN2CCN(Cc3cccc4ccccc34)CC2)c1	-54*	.	?	4%	-1	-10%
Cc1cc(C)cc(Oc2coc3cc(OCC(=O)NC4CCCCC4)ccc3c2=O)c1	.	11%	i	9%	-8	8%
CCOC(=O)c1ccccc1Nc1cc(C)nc2nc(-c3ccco3)nn12	.	.	.	-20%	9	?
CCOC(=O)/C(C#N)=N/Nc1ccc(S(=O)(=O)N2CCc3ccccc32)cc1	10	-14%	i	-30%	4	11µM*
Cc1ccc(C(C)C)c(OCc2ccc(C(=O)N/N=C/c3ccc(C(=O)O)cc3)cc2)c1	10	.	i	39%	1	40%
CC(C)(C)C1CCc2c(sc(NC(=O)CSc3ncn[nH]3)c2C#N)C1 (centres undefined)	21	?	i	-89%	36*	?
